# Compound activity as filed in PubChem.
# AI-2 QS mod = Vibrio harveyi AI-2 quorum sensing modulation. hit rate 0.4% among 300,000. activity change, % at 7.5 µM. Vibrio harveyi JMH597 AI-2 luminescence/OD600 ratio, 9 h; hits give low values; strain lacks LuxN and CqsS sensors; 0 = neutral-control median; in the data active = activity change below about -75%, passing the limit was not always enough;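 also: luminescence divided by OD600 gain over 9 h not by final OD600 alone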
# ATG4B inhibitor = blocks human ATG4B protease cleavage of LC3 substrate; ATG4B cleavage of LC3-PLA2, NBD-HPC fluorescence, 1 h; inhibition, % at 8.33 µM; hit rate 0.51% among 340,000; AID 504462; in the data active = inhibition above about 40%
# Target sequence (Q9Y4P1 whole entry, looked up): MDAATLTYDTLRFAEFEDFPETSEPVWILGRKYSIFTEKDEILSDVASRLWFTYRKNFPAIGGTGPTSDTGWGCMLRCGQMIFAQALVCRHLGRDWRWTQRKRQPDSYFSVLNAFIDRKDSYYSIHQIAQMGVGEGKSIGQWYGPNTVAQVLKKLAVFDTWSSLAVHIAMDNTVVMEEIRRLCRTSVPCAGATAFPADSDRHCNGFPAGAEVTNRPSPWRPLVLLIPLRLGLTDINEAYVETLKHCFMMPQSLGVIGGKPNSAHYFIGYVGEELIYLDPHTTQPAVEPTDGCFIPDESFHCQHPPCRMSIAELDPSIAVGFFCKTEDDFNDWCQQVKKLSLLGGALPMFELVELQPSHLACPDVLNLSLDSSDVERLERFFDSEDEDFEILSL
# Efflux pump inh = blocks antifungal efflux pumps in multiplex yeast assay; inhibition, % at 10 µM; S. cerevisiae Candida pump triplex, Nile Red efflux; hit rate 0.44% among 330,000;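 active = plate passing quality check with inhibition over a set limit, or well fluorescence over plate mean plus 4 SD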;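 also: Nile Red retained in pooled yeast measured as flow cytometry median fluorescence; higher means more Nile Red kept so more efflux inhibition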
# V-ATPase pH = alters yeast V-ATPase proton transport; response, % at 10 µM; AID 504577; hit rate 0.37% among 350,000; S. cerevisiae, pHLuorin cytosolic pH fluorescence; in the data active = response mostly above about 7.3%, no sharp cut-off; inactive = mostly below about 5.4%; also: actives read high
# SUMO Mot1 rescue = SUMOylation pathway inhibition by Mot1-301 growth rescue; hit rate 1% among 320,000; growth rescue, % at 18.8 µM; AID 2716; S. cerevisiae Mot1-301 growth rescue, ATP luminescence, 38.5C; percent above DMSO median, 100 means doubled;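 active = every valid replicate shows activation above 250% relative to neutral control wells; inactive = the rest, any valid replicate at or below 250%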
# Yeast cmpd fluor = counter-screen for efflux pump inhibitors: compound fluorescence; shares compounds with Efflux pump inh; S. cerevisiae AD/pABC3, flow cytometry; fluorescence ratio to DMSO, % at 10 µM; hit rate 4% among 1,700;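 active = fluorescence ratio to DMSO above its plate's cutoff, the plate mean ratio plus 5 SD, cut at about 210% in these data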;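 also: unstained yeast with no Nile Red so the signal is compound autofluorescence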
# Mdr1 pump inh = Candida Mdr1 efflux pump inhibition; S. cerevisiae AD/CaMDR1, Nile Red efflux, flow cytometry; shares compounds with Efflux pump inh; inhibition, % at 10 µM; hit rate 1% among 1,700; AID 588518; in the data active = inhibition above about 26%;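 also: higher means more Nile Red retained so more efflux inhibition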
# CaCdr2 efflux inh = inhibitors of Candida albicans Cdr2 efflux pump. shares compounds with Efflux pump inh. S. cerevisiae AD/CaCDR2, Nile Red retention, flow cytometry. Nile Red retention ratio vs DMSO, % at 10 µM. hit rate 4% among 1,700. AID 588520; in the data active = Nile Red retention ratio vs DMSO above about 190%;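 also: higher ratio means more blocking of Cdr2 efflux of the dye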
# CaCdr1 efflux inh = Candida Cdr1 efflux pump inhibition; AID 588522; inhibition, % at 10 µM; S. cerevisiae AD/CaCDR1, Nile Red efflux, flow cytometry; hit rate 1% among 1,700; shares compounds with Efflux pump inh;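 active = inhibition above the screen-wide mean plus twice its standard deviation, cut at about 32% in these data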
# Numbers stand for hits; i = inactive; nt = not tested or not shown. Rows were chosen to be rich in hits. Some 2.5% of all compounds tested hit in one or more screens of this group.
SMILES,AI-2 QS mod,ATG4B inhibitor,Efflux pump inh,V-ATPase pH,SUMO Mot1 rescue,Yeast cmpd fluor,Mdr1 pump inh,CaCdr2 efflux inh,CaCdr1 efflux inh
CCCOc1ccc(-c2nc(N3CCN(C)CC3)c3ccccc3n2)cc1,i,i,1.0,i,i,i,i,i,i
COc1cccc(OC)c1C(=O)NC(=S)Nc1cc(-c2nc3ccccc3[nH]2)ccc1Cl,i,i,i,i,i,nt,nt,nt,nt
O=C(Nc1ccc(Oc2ccccc2)nc1)C1CCCCN1Cc1ccco1 (configuration not stated),i,i,i,i,i,nt,nt,nt,nt
COc1ccc(S(=O)(=O)N2CCN(C(=O)COc3ccc4c(C)cc(=O)oc4c3)CC2)cc1,i,i,nt,nt,i,nt,nt,nt,nt
CCOC(=O)Cn1c(C)c(C#N)c2ccccc21,i,i,i,i,i,nt,nt,nt,nt
O=C(Nc1ccc(Br)cc1)C1OCCc2ccccc21 (configuration not stated),i,i,i,i,i,nt,nt,nt,nt
CCCOP(=O)(c1ccc(N(C)C)cc1)C(Nc1ccccc1)c1ccc(N(C)C)cc1 (configuration not stated),i,i,2.6,i,i,i,i,i,i
CCOc1ccccc1N1CCN(C(=O)c2ccc3c(c2)OCO3)CC1,i,i,i,i,i,nt,nt,nt,nt
COc1ccc(N2CCN(CC(=O)Nc3ccc(-n4cnnn4)cc3)CC2)cc1,i,i,i,i,i,nt,nt,nt,nt
Cc1c2cc[n+](CCN3CCCCC3)cc2c(C)c2c1[nH]c1ccc(O)cc12,nt,i,nt,i,nt,i,i,i,i
COc1ccc(NC(=O)CS(=O)(=O)c2ccccc2Cl)cc1,i,i,i,i,i,nt,nt,nt,nt
Cn1c(Cc2ccccc2)nnc1SCC(=O)Nc1ccc(N2CCOCC2)cc1,nt,i,1.3,i,i,i,i,i,i
NC1=NC(c2cccc(Cl)c2)N(CCc2ccc(F)cc2)C(N)=N1 (configuration not stated),i,i,i,i,i,nt,nt,nt,nt
COc1ccc(-c2nc(CS(=O)CC(=O)NC3CCCCC3C)c(C)o2)cc1 (configuration not stated),i,i,i,i,i,nt,nt,nt,nt
O=C(c1cccc(Br)c1)c1cn(-c2ccccc2)nc1C(=O)c1ccccc1,i,i,i,i,i,nt,nt,nt,nt
O=c1[nH]c(SCc2cccc(Cl)c2)nc2[nH]ncc12,i,i,i,i,i,nt,nt,nt,nt
CCOc1ccccc1/C=N/NC(=O)c1nnn(-c2nonc2N)c1CN1CCC(C)CC1,i,i,0.6,i,i,i,i,i,i
COc1cc2c(cc1OC)C(c1cc(OC)c(OC)c(OC)c1)NCC2 (configuration not stated),i,i,0.6,i,i,i,i,i,i
CC(C)Sc1cc(N2CCOCC2)nc(-c2ccccc2)n1,i,i,i,i,i,i,i,i,i
CCn1c(-c2csc(C(C)C)c2)n[nH]c1=S,i,i,11.1,i,i,i,i,i,i
CC(=O)Nc1ccc(NC(=O)Cc2ccc(F)cc2)cc1,i,nt,1.1,nt,i,i,i,i,i
CCOC(=O)c1nn(-c2ccc(OCC)cc2)c(C)c1C(C)=O,i,i,1.8,i,i,i,i,i,i
NC(=S)Nc1cc2ccccc2c2ccccc12,i,i,i,i,i,nt,nt,nt,nt
COc1ccc(/C=c2\s/c(=C/C(=O)c3ccc(C)cc3)[nH]c2=O)c(OC)c1,i,i,19,i,i,i,i,i,i
O=C(CC1C[C@H](C(=O)N2CCOCC2)[C@@]2(CCC3CCCC3)c3[nH]c4ccccc4c3CCN2C1=O)NCCN1CCOCC1 (some centres not stated),nt,i,i,i,i,nt,nt,nt,nt
SMILES,AI-2 QS mod,ATG4B inhibitor,Efflux pump inh,V-ATPase pH,SUMO Mot1 rescue,Yeast cmpd fluor,Mdr1 pump inh,CaCdr2 efflux inh,CaCdr1 efflux inh
Cn1cccc1Cc1nnc(SCC(=O)Nc2ccccc2)n1-c1ccc(F)cc1,i,i,i,i,i,i,i,i,i
CCC1=NN2C(=N)/C(=C/c3c(C)nn(-c4ccccc4)c3Cl)C(=O)N=C2S1,i,i,23,i,i,i,i,i,i
C[C@]1(O)CC(=O)C=C[C@H]1Nc1ccccc1,nt,nt,nt,i,nt,nt,nt,nt,nt
Cc1cc([N+](=O)[O-])ccc1N1C(=O)c2ccc(C(=O)Nc3ccccc3C(=O)O)cc2C1=O,i,i,i,i,i,nt,nt,nt,nt
Cc1nn(CC(=O)NCCCN2C(C)CCCC2C)c(=O)c2cc3occc3n12 (configuration not stated),i,i,i,i,i,nt,nt,nt,nt
CCC(=O)N1N=C(c2c(-c3ccccc3)c3cc(Cl)ccc3[nH]c2=O)CC1c1ccco1 (configuration not stated),i,i,i,i,i,nt,nt,nt,nt
c1ccc(CCn2cccc2)nc1,nt,i,nt,i,nt,nt,nt,nt,nt
COc1cccc(NC(=O)C(c2ccccc2)N2CCNC(=O)C2)c1 (configuration not stated),i,nt,i,i,i,nt,nt,nt,nt
COc1cccc(CC2(CO)CCN(CC3=CC[C@H]4C[C@@H]3C4(C)C)CC2)c1,i,i,i,i,i,nt,nt,nt,nt
C[C@H]1CN([C@@H](C)CO)S(=O)(=O)c2ccc(Br)cc2O[C@@H]1CN(C)C(=O)c1cccnc1,nt,nt,nt,i,nt,nt,nt,nt,nt
COc1cc(CNC(C)(C)CO)cc(Br)c1OCc1ccc(Cl)cc1,i,i,6.4,i,i,i,i,i,i
OC(COCc1ccc(Cl)cc1)CN1CCCCC1 (configuration not stated),i,i,1.1,i,i,i,i,i,i
Cc1cc(C)cc(OCC(=O)Nc2cnn(CCCC(=O)O)c2)c1,i,i,i,i,i,nt,nt,nt,nt
Cc1nn(-c2ccccc2)c2c1C(c1ccc([N+](=O)[O-])cc1)N1C(=N2)C(=O)Nc2ccccc21 (configuration not stated),i,i,i,i,i,i,i,i,i
CCOc1ccc(NC(=O)N2CCC(n3c(=O)[nH]c4ccccc43)CC2)cc1,i,i,0.8,i,i,i,i,i,i
CC(C)Cc1cc(CNC(=O)C2CCC(=O)N(Cc3cccc(C(F)(F)F)c3)C2)on1 (configuration not stated),i,i,9.2,i,i,i,i,i,i
Cc1ccc(C(=O)N2CCN(c3ccc(NC(=O)CSc4ccc(Cl)cc4)cc3)CC2)cc1,i,i,8.0,i,i,i,i,i,i
C[C@@H]1CN([C@H](C)CO)C(=O)CCCn2nncc2CO[C@@H]1CN(C)S(=O)(=O)c1ccccc1,nt,nt,nt,i,nt,nt,nt,nt,nt
Fc1ccc(CN2CCN(c3ncnc4scc(-c5ccccc5)c34)CC2)cc1,i,i,1.7,i,i,i,i,i,i
COC(=O)c1ccc(C2OCC(C)(C)CO2)cc1,i,i,1.1,i,i,i,i,i,i
CC(C)CNc1nc(S(=O)(=O)c2ccccc2)c(Cl)s1,i,i,i,i,i,nt,nt,nt,nt
COCCN(C(=O)CCC(=O)Nc1cc(C)on1)C(C(=O)NC(C)(C)C)c1ccc(OC)cc1 (configuration not stated),i,i,i,i,i,i,i,i,i
O=C(c1cccc(F)c1)N1CCN(C(=O)c2cc3ncc(Br)cn3n2)CC1,i,i,14,i,i,i,i,i,i
O=C(COC(=O)[C@H](Cc1ccccc1)NC(=O)c1cccs1)NC1CCCCC1,i,i,17.7,i,i,i,i,i,i
COc1ccc(-c2csc(NCCc3nc4cc(Cl)c(Cl)cc4n3CCCO)n2)cc1,i,i,i,i,i,nt,nt,nt,nt
